# According to PubChem BioAssay AID588727 (Southern Research Specialized Biocontainment Screening …, 2011):
# Hit rate of the full screen: of about 350,000 compounds, about 450 (0.13%) were called active. No rule for the calls is given here. These entries were drawn from the full list. Potency and affinity values are given separately.
# Assay: inhibitors of VEEV TC-83 cytopathic effect, confirmation, Vero cells (AID 588727)
# Details: VEEV TC-83 cytopathic effect inhibition, at 20 µM
# [1] = stronger effect = higher value unless noted
# [2] = measured here: 10K pilot screen inhibition, stronger effect = higher value
smiles,measurement,setting,value
O=c1c2ccccc2nc(-c2ccco2)n1-c1nc2ccccc2s1,inhibition,[1],1.81% (inactive)
FC(F)Oc1ccc(NC(=S)N2CCc3ccccc32)cc1,inhibition,[1],0.39% (inactive)
Cc1ccccc1C(=O)N1CCC(C(=O)Nc2sccc2C(N)=O)CC1,inhibition,[1],2.51% (inactive)
CN(Cc1ccc(O)cc1)C1CCCCC1,inhibition,[1],1.27% (inactive)
OCC1(CCOc2ccccc2)CCN(Cc2cn[nH]c2-c2ccc(F)cc2)CC1,inhibition,[1],2.7% (inactive)
OCC1(CCOc2ccccc2)CCN(Cc2ccncc2)CC1,inhibition,[1],0.23% (inactive)
C=CCOc1ccc(C=Nc2ccc(Cl)cc2)c(O)c1,inhibition,[1],0.47% (inactive)
Cc1c(C(=O)N(C)CCn2ccnc2C)oc2c(F)cccc12,inhibition,[1],1.03% (inactive)
CCN(CC)C(=O)c1sc(NC(=O)c2ccoc2C)c(C(=O)OC)c1C,inhibition,[1],1.79% (inactive)
O=C(NCCN1CCOCC1)c1ccc(/C=C2\Sc3ccccc3N(Cc3ccccc3F)C2=O)cc1,inhibition,[1],10.8% (inactive)
CN1CCN(CCCNC(=O)c2ccc(/C=C3\Oc4ccccc4N(Cc4ccccc4F)C3=O)cc2)CC1,inhibition,[1],13.6% (inactive)
COc1ccccc1N1CCN(C(=S)Nc2ccccc2)CC1,inhibition,[1],1.3% (inactive)
CC(C)Oc1ccc(Cl)cc1Nc1nc(NCCO)nc(N2CCCC2)n1,inhibition,stronger effect = higher value,4.93% (inactive)
same,inhibition,[2],4.53%
Cc1ccc(NC(=O)CN2C(=O)NC3(CCCc4ccccc43)C2=O)c([N+](=O)[O-])c1 (stereo not given),inhibition,[1],1.12% (inactive)
Cc1ccccc1NS(=O)(=O)c1nnc(NC(=O)c2ccccc2F)s1,inhibition,stronger effect = higher value,1.96% (inactive)
same,inhibition,[2],3.31%
C(=C\c1ccncc1)/c1ccccc1,inhibition,[1],0.98% (inactive)
CC1(C)CC(=O)C=C(/C=C/c2ccccc2)C1,inhibition,[1],0.62% (inactive)
Cc1ccnc(SCc2cc(=O)c(OC(=O)c3cc([N+](=O)[O-])ccc3Cl)co2)n1,inhibition,[1],0.24% (inactive)
CCOC(=O)c1sc(=S)sc1SCc1cccc(C(F)(F)F)c1,inhibition,[1],inactive
O=S1(=O)C=C(SCc2ccc(F)cc2)Nc2ccccc21,inhibition,[1],inactive
CCCc1c(C(=O)NNc2cccc(Cl)c2)cnn1-c1ccccc1,inhibition,[1],2.24% (inactive)
CCCc1c(C(=O)Nc2ccc(F)cc2F)cnn1-c1ccccc1,inhibition,[1],inactive
CCCc1c(NC(=O)Nc2ccc(F)cc2)cnn1-c1ccc(Cl)cc1,inhibition,[1],3.23% (inactive)
CCCc1c(C(=O)Nc2ccc(F)cc2)cnn1-c1ccccc1,inhibition,[1],7.43% (inactive)
CC(Sc1nc2ncc(Cl)cc2[nH]1)C(=O)c1c(N)n(C)c(=O)n(C)c1=O (stereo not given),inhibition,[1],10.7% (inactive)
Cn1ncc2c(=O)[nH]cnc21,inhibition,[1],0.51% (inactive)
CC(=O)Nc1ccc(S(=O)(=O)N(C)CC(=O)OCC(=O)N(CC(C)C)C2CCS(=O)(=O)C2)cc1 (stereo not given),inhibition,[1],6.9% (inactive)
COc1ccc(NC(=O)CN(C)C(=O)c2cn(-c3ccccc3)nc2-c2cccnc2)cc1,inhibition,[1],6.98% (inactive)
CSCCC(NS(=O)(=O)c1ccc(Cl)cc1)C(=O)OCC(=O)NC12CC3CC(CC(C3)C1)C2 (stereo not given),inhibition,[1],2.38% (inactive)
O=C1Nc2ccccc2C1(O)c1ccccc1O (stereo not given),inhibition,[1],0.23% (inactive)
COc1c(NC(C)=O)c2c(c([N+](=O)[O-])c1OC)C(=O)OC2,inhibition,[1],0.9% (inactive)
COc1cc2c(O)c3c(c(-c4ccc5c(c4)OCO5)c2cc1OC)C(=O)OC3,inhibition,[1],8.81% (inactive)
O=S(=O)(NCc1ccccc1Cl)c1ccc(-n2cnnn2)cc1,inhibition,[1],1.99% (inactive)
CCCOc1ccc(C(=O)NNC(=S)NC(=O)c2ccccc2)cc1,inhibition,[1],7.4% (inactive)
CCCCC(=O)NC(=S)NNC(=O)c1ccc(OC)cc1,inhibition,[1],11% (inactive)
C=CCNC(=S)NNC(=O)c1ccc(OCCC)cc1,inhibition,[1],1.27% (inactive)
CCC(=O)NC(=S)NNC(=O)c1ccc(OC)cc1,inhibition,[1],3.83% (inactive)
CCCn1c(N)c(C(=O)CSc2nnc(N)s2)c(=O)[nH]c1=O,inhibition,[1],8.01% (inactive)
CCC1(CC)NC(=O)N(CC(=O)Nc2ccc(C)cc2C)C1=O,inhibition,[1],1.89% (inactive)
Cc1cn([C@H]2C[C@H](O)[C@@H](CNC(=O)[C@@H]3CCCN3Cc3ccccc3)O2)c(=O)[nH]c1=O,inhibition,[1],1.26% (inactive)
COCC(=O)N1CCCC(C(=O)c2ccc(-c3ccccc3)c(F)c2)C1 (stereo not given),inhibition,[1],3.71% (inactive)
COc1cc(OC)c(OC)cc1/C=C/C(=O)c1ccc(NS(=O)(=O)c2ccc(C)cc2)cc1,inhibition,[1],6.43% (inactive)
COc1cc(/C=C/C(=O)c2ccc(NS(=O)(=O)c3ccc(C)cc3)cc2)ccc1OC(F)F,inhibition,[1],42.9% (inactive)
COCCNC(=O)CCCn1c(=O)c2cc(OC)c(OC)cc2n(CC(=O)Nc2ccccc2OC)c1=O,inhibition,[1],1.37% (inactive)
O=C(CCc1ccccc1)N1CCN(c2ccc(Cl)cc2)CC1,inhibition,[1],0.61% (inactive)
CCCN(CCC)CCCNC(=O)c1ccc2c(Cl)c3c(nc2c1)CCC3,inhibition,[1],inactive
CCCCN(CC)CCNC(=O)c1ccc2c(Cl)c3c(nc2c1)CCC3,inhibition,[1],inactive
COc1cc2cc(C(=O)N/N=C/c3ccc(F)cc3)[nH]c2cc1OC,inhibition,[1],2.5% (inactive)
CCN1CCN(c2cc(C)c3cc(NC(=S)N4CCN(c5ccc(F)cc5)CC4)ccc3n2)CC1,inhibition,[1],0.9% (inactive)
Cc1nn(Cc2cccc(C(=O)O)c2)c(C)c1[N+](=O)[O-],inhibition,[1],1.46% (inactive)
Nc1ccccc1SCC1CSc2nc3ccccc3c(=O)n21 (stereo not given),inhibition,[1],1.18% (inactive)
O=c1c2ccccc2nc2n1C(CSc1ccccc1)CS2 (stereo not given),inhibition,[1],1% (inactive)
O=C(Nc1ccccc1SCC1CSc2nc3ccccc3c(=O)n21)c1ccccc1Cl (stereo not given),inhibition,[1],13.7% (inactive)
O=C(Nc1ccccc1SCC1CSc2nc3ccccc3c(=O)n21)c1ccccc1 (stereo not given),inhibition,[1],7.04% (inactive)
CC(NC(=O)Cn1c(=O)[nH]c2ccsc2c1=O)C12CC3CC(CC(C3)C1)C2 (stereo not given),inhibition,[1],4.05% (inactive)
O=C(N/N=C/c1ccc(F)cc1)c1cc(-c2ccc3c(c2)OCO3)n[nH]1,inhibition,[1],3.22% (inactive)
CN(CC(=O)Nc1ccc(F)cc1)C(=O)COC(=O)/C=C/c1ccccc1[N+](=O)[O-],inhibition,[1],5.33% (inactive)
COc1ccc(/C=N/Nc2nonc2N)cc1,inhibition,[1],0.29% (inactive)
COc1ccc(C2c3c(ncn(CCN4CCOCC4)c3=N)Oc3ccc4ccccc4c32)cc1OC (stereo not given),inhibition,[1],1.27% (inactive)
COc1ccc(C2c3c(ncn(CCCO)c3=N)Oc3ccc4ccccc4c32)cc1OC (stereo not given),inhibition,[1],4.99% (inactive)
Cc1ccc2sc(NNC(=O)C3=COCCO3)nc2c1C,inhibition,[1],2.26% (inactive)
CN(C)/C=C/C(=O)c1ccccc1OCc1cnc(Cl)s1,inhibition,[1],inactive
CC(C)(C)OC(=O)N1CCN(C(=O)c2[nH]cnc2C(=O)N[C@@H](Cc2ccccc2)C(=O)OCc2ccccc2)CC1,inhibition,[1],2.09% (inactive)
CC(C)(C)OC(=O)[C@H](Cc1ccccc1)NC(=O)c1nc[nH]c1C(=O)N1CCN(c2ccccc2)CC1,inhibition,[1],5.56% (inactive)
O=C(CSc1ncn[nH]1)N/N=C/c1ccc(Br)cc1,inhibition,[1],0.58% (inactive)
Cc1ccccc1NC(=O)COC(=O)C1C2CC3OC(=O)C1C3C2 (stereo not given),inhibition,[1],0.18% (inactive)
Cc1nc2c(c(=O)n1CCC1=CCCCC1)c1nc3ccccc3nc1n2/N=C/c1ccccc1,inhibition,[1],inactive
Cc1onc(-c2ccccc2)c1-c1nnc(CN2CCN(S(=O)(=O)c3ccccc3F)CC2)o1,inhibition,[1],7.39% (inactive)
Cc1ccc(C(=O)NCC(=O)Nc2ncccc2C)s1,inhibition,[1],inactive
COc1ccc(C(=O)NC(=O)Nc2ncccc2C)cc1,inhibition,[1],3.84% (inactive)
CCCCc1nc2sc3c(c2c(=O)n1NC(=O)c1ccco1)CC(C)(C)OC3,inhibition,[1],0.57% (inactive)
OCCNC(=S)NCc1ccccc1,inhibition,[1],0.77% (inactive)
O=C(NCC(=O)N(c1cccc(F)c1)C(C(=O)NC1CCCC1)c1cccnc1)c1cccs1 (stereo not given),inhibition,[1],inactive
Cc1sc2nc(CN(C(=O)c3cccs3)C3CCCC3)[nH]c(=O)c2c1C,inhibition,[1],5.66% (inactive)
O=C(C1CCCCC1)N(Cc1nc2sc3c(c2c(=O)[nH]1)CCCC3)Cc1cccs1,inhibition,[1],2.95% (inactive)
S=c1[nH]nc(-c2ccccn2)n1/N=C/c1ccc(-c2ccccc2Cl)o1,inhibition,[1],24.7% (inactive)
Clc1ccccc1-c1ccc(/C=N/n2cnnc2)o1,inhibition,[1],1.39% (inactive)
Cc1n[nH]c(=S)n1/N=C/c1ccc(-c2ccccc2[N+](=O)[O-])o1,inhibition,[1],2.62% (inactive)
S=c1[nH]nc(-c2cccc(Cl)c2)n1/N=C/c1ccc(-c2ccccc2Br)o1,inhibition,[1],23.7% (inactive)
Cc1nnc(C)n1/N=C/c1ccc(-c2ccccc2Cl)o1,inhibition,[1],inactive
Cc1ccc(-c2ccc(/C=N\n3cnnc3)o2)c(Br)c1,inhibition,[1],1.33% (inactive)
COc1ccc(CNC(=O)CNC(C)c2ccc(F)cc2)cc1 (stereo not given),inhibition,[1],inactive
O=C(Cn1nc(Cc2cccnc2)c2ccccc2c1=O)NCc1ccc(F)cc1,inhibition,[1],"0% [measured here: 10K pilot screen inhibition, stronger effect = higher value]"
same,outcome,[1],inactive
Cc1ccc(NC(=O)CSc2ncn[nH]2)cc1S(=O)(=O)N1CCOCC1,inhibition,[1],0.49% (inactive)
O=C(CNS(=O)(=O)c1ccccc1)OCc1cccc([N+](=O)[O-])c1,inhibition,[1],6.33% (inactive)
CN1CCN(c2nc3c(c(=O)[nH]c(=O)n3C)n2CCOc2ccccc2)CC1,inhibition,[1],1.82% (inactive)
COC(=O)C(NC(=O)CCC(=O)N[C@@H](C(=O)OC)c1ccccc1)c1ccccc1 (stereo not given in full),inhibition,[1],0.43% (inactive)
O=C(Nc1ccccc1Cl)OC1CCCCC1,inhibition,[1],0.52% (inactive)
Cc1c(C(=O)N(C)Cc2ccc(OC(F)F)cc2)oc2ccccc12,inhibition,[1],inactive
Cn1c(=O)c2c(nc(N/N=C/c3c(O)n(C4CCCCC4)c(=S)[nH]c3=O)n2C)n(C)c1=O,inhibition,[1],0.22% (inactive)
C/C(=N\NC(=O)c1ccncc1)c1c(O)n(Cc2ccccc2)c(=O)[nH]c1=O,inhibition,[1],2.16% (inactive)
CNc1ccc(Br)cc(C(=O)/C=C/c2ccc(OC)cc2OC)c1=O,inhibition,stronger effect = higher value,1.14% (inactive)
same,inhibition,[2],6.96%
CNc1ccc(Br)cc(C(=O)/C=C/c2cccc(OC)c2OC)c1=O,inhibition,[1],13.1% (inactive)
CNc1ccc(Br)cc(C(=O)/C=C/c2ccc(OC)cc2)c1=O,inhibition,[1],7.55% (inactive)
CNc1ccc(Br)cc(C(=O)/C=C/c2ccc3c(c2)OCO3)c1=O,inhibition,stronger effect = higher value,7.74% (inactive)
same,inhibition,[2],6.21%
